Compound activity from PubChem BioAssay.
RAD54 branch: inhibitors of human RAD54 branch migration, primary screen, biochemical, fluorescence, single point. DNA repair and recombination protein RAD54-like (Homo sapiens), Q92698. RAD54 Holliday junction branch migration, FAM/BHQ fluorescence. inhibition, % at 10.4 µM. 360,000 tested, 0.14% active;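 active = mean normalized replicate activity at least 40 and at least half of replicates scoring 40 or more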;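 also: inhibitors cause a drop in the FAM fluorescence signal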
PvdQ acylase: P. aeruginosa PvdQ acylase inhibitors, primary screen, biochemical, fluorescence, plate reader and imaging, single point | 340,000 tested, 0.063% active | inhibition, % at 10 µM | purified PvdQ acylase; in the data active = inhibition above about 30%, passing the limit was not always enough
RAD52 inh: RAD52 DNA annealing inhibitors, primary screen, biochemical, FRET, single point, set 2 | recombinant RAD52 DNA annealing, FRET fluorescence | 360,000 tested, 0.46% active | DNA repair protein RAD52 homolog (Homo sapiens), P43351 | inhibition, % at 18.7 µM;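 active = every replicate showing at least 50% inhibition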
Target sequence (P43351 whole entry, looked up): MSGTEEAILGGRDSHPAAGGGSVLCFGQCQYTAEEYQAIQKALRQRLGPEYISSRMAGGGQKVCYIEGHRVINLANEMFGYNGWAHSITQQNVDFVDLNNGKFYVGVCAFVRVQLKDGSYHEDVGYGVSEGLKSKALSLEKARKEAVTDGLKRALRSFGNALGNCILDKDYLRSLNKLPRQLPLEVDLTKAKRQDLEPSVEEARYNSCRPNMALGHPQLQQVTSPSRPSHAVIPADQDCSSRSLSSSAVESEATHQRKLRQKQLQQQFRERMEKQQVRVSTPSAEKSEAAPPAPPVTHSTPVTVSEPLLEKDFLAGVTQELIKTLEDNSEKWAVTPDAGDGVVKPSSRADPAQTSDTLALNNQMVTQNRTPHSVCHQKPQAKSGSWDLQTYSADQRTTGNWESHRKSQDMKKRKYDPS
dFosB activator: activators of delta FosB homodimer, primary screen, biochemical, fluorescence polarization, TAMRA-CDK5 oligo, single point. AID 493131, 2011. 340,000 tested, 0.99% active. activation, % at 25 µM. Protein FosB (Mus musculus), P13346. purified delta FosB; percent of positive-control signal above neutral wells;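 active = mean activation above about 17%, with every replicate also reaching it, limit read from the data, passing the limit was not always enough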
Target sequence (P13346 whole entry, looked up): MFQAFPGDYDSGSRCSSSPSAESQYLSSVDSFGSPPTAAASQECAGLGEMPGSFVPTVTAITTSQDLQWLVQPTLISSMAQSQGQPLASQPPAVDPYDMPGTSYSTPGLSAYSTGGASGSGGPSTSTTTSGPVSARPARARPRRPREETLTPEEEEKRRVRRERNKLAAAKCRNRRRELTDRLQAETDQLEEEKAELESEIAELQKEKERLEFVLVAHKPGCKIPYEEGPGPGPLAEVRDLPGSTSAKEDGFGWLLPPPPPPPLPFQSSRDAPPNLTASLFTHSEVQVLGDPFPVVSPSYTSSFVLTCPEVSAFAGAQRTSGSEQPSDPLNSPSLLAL
N-glyco inh: increase of ERlucT glycosylation luciferase signal, primary screen, N-linked glycosylation inhibitor project, D54 ERlucT cells, luminescence, set 2; D54 ERlucT glycosylation luciferase reporter, 24 h; percent of 100 nM tunicamycin response; reporter increase, % at 12.5 µM; 360,000 tested, 0.23% active; AID 588692, 2011;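 active = mean luciferase reporter signal, scaled so untreated is 0 and the glycosylation-blocking control 100, at or above a set limit in every replicate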;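 also: luciferase carries N-glycosylation sites so blocking glycosylation raises the light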
F508del corr: F508del CFTR correction, initial screen, CFBE line, single point | CFBE cells, YFP halide quenching; stimulated with forskolin plus potentiator P3; % fluorescence drop versus neutral controls | AID 720511, 2013 | 350,000 tested, 0.36% active | activity (quench increase), % at 7.58 µM;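 active = mean added fluorescence quench of at least 8% versus neutral control, with both replicates also reaching 8%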;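 also: cells transiently co-express mutant CFTR-F508del with the halide-sensitive YFP; corrector assay measuring rescue of mutant channel to the surface after 24 h compound exposure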
Of the large screens only hits and unclear results are named; the others gave an inactive call; ! = a repeat was not active. Compounds with a hit are over-represented: about 1.5% of the library has one in this group of screens.

C[C@H]1CCCCO[C@@H](CN(C)S(=O)(=O)c2cccs2)[C@@H](C)CN([C@@H](C)CO)C(=O)c2cc(NS(=O)(=O)c3cn(C)cn3)ccc2O1	RAD52 inh 109 (no result: PvdQ acylase, dFosB activator, N-glyco inh)
COc1cc(C(=O)N/N=C(\c2ccccc2)c2ccccn2)cc(OC)c1OC	F508del corr 12 (no result: RAD54 branch)
NNc1nc(-c2ccccc2)cc(-c2ccccc2O)n1	none
CN1C(=O)c2cc(NC(=O)C3CC3)ccc2OC[C@H]2O[C@H](CC(=O)NCCN3CCCC3)CC[C@@H]21	none (no result: PvdQ acylase, dFosB activator, N-glyco inh)
COc1cc(/C=N/NC(=O)c2cc(-c3c(C)nn(-c4ccccc4)c3C)n[nH]2)ccc1O	N-glyco inh 54, F508del corr 14
COc1cccc(S(=O)(=O)Nc2ccc3c(c2)[C@H]2C[C@@H](CC(=O)NCc4cccc(F)c4)O[C@@H](CO)[C@H]2O3)c1	none (no result: PvdQ acylase, dFosB activator, N-glyco inh)
O=C(C[C@@H]1C[C@H]2c3cc(NC(=O)Nc4ccccc4F)ccc3O[C@H]2[C@@H](CO)O1)NCCc1ccccc1	none (no result: PvdQ acylase, dFosB activator, N-glyco inh)
C[C@]12CC[C@@H]3c4ccc(O)cc4CC[C@H]3[C@@H]1CCC2=O	none
CC(=O)c1ccc(NC(=O)COC(=O)c2c3c(nc4ccccc24)/C(=C\c2cccs2)CCC3)cc1	F508del corr 9.1 (no result: RAD54 branch)
COC(=O)c1ccc(Nc2cc(C)nc3ccc(C)cc23)cc1	F508del corr inconclusive (no result: RAD54 branch)
CCC(CN(C)C)Oc1cc(NCc2ccccc2)c2ncn(C(C)C)c2c1 (stereo unspecified)	RAD54 branch 70 (no result: RAD52 inh, F508del corr)
N#Cc1cccc(-c2ccc(C3[C@@H]4CN(Cc5cocn5)C[C@H]3N4)cc2)c1 (stereo partly specified)	RAD52 inh 65 (no result: RAD54 branch, PvdQ acylase, dFosB activator, N-glyco inh)
C1CCC(C(CC2CCCCN2)C2CCCCC2)CC1 (stereo unspecified)	F508del corr 9.9!
COc1cc(/C=C2/SC(=O)NC2=O)ccc1OC(=O)c1ccco1	dFosB activator 67.6
CN1C(=O)c2cc(NC(=O)Nc3ccccc3F)ccc2OC[C@H]2O[C@H](CC(=O)O)CC[C@H]21	none (no result: PvdQ acylase, RAD52 inh, dFosB activator, N-glyco inh)
O=C(NC1CC1)c1cc(Cl)ccc1[N+](=O)[O-]	none (no result: RAD52 inh, F508del corr)
Cc1ccc2nc(NNC(=O)c3ccc(S(=O)(=O)N4CCc5ccccc5C4)cc3)sc2c1	F508del corr 8.3
COc1ccc(OCc2nc(N)nc(Nc3ccccc3)n2)cc1	none (no result: RAD52 inh, F508del corr)
CCOc1ccc(S(=O)(=O)N2CCCCC2)cc1NC(=O)c1ccccc1	F508del corr 12
Cc1noc(C)c1S(=O)(=O)Nc1ccc2c(c1)CC(=O)N([C@@H](C)CO)C[C@@H](C)[C@@H](CN(C)C(=O)NC1CCCCC1)O2	none (no result: PvdQ acylase, dFosB activator, N-glyco inh)
COc1ccc(/C(C)=N/NC(=O)c2ccccc2OCc2ccccc2)c(OC)c1	N-glyco inh 32 (no result: F508del corr)
O=C(NCCc1ccccc1)c1cc([N+](=O)[O-])ccc1N1CCOCC1	none
N#CC1=C(N)Oc2cc(N)ccc2C1c1cccc(F)c1 (stereo unspecified)	F508del corr 10
C[C@@H]1CN([C@H](C)CO)S(=O)(=O)c2ccc(C#Cc3ccc(F)cc3)cc2O[C@@H]1CN(C)C(=O)CN(C)C	RAD52 inh 65.2 (no result: PvdQ acylase, dFosB activator, N-glyco inh)
COc1ccc(NC(=O)N(C)C[C@@H]2Oc3ccc(NC(=O)Cn4cnnn4)cc3C(=O)N([C@H](C)CO)C[C@H]2C)cc1	none (no result: PvdQ acylase, dFosB activator, N-glyco inh)
Cc1cccc2sc(NC(=O)c3cc(S(=O)(=O)N(C)C)ccc3N3CCCC3)nc12	N-glyco inh 87
NCC(=O)NNC(=O)OCC1c2ccccc2-c2ccccc21	F508del corr 8.6
NS(=O)(=O)c1ccc(CCNc2nn3c(-c4cccc(OC(F)(F)F)c4)cnc3s2)cc1	F508del corr 14 (no result: PvdQ acylase, dFosB activator)
O=C(c1cccs1)N1N=C(c2ccccc2)CC1c1ccccc1O (stereo unspecified)	dFosB activator 31 (no result: RAD54 branch)
C[C@H](CO)N1C[C@H](C)[C@H](CN(C)C(=O)CN(C)C)Oc2cc(C#Cc3ccc(F)cc3)ccc2S1(=O)=O	RAD52 inh 60.5 (no result: PvdQ acylase, dFosB activator, N-glyco inh)
CN1C(=O)c2cc(NC(=O)C3CC3)ccc2OC[C@H]2O[C@@H](CC(=O)NCCN3CCCC3)CC[C@H]21	none (no result: PvdQ acylase, dFosB activator, N-glyco inh)
CC(=O)c1ccc(Nc2cc(C)nc3c(C)cccc23)cc1	none
O=C(Cc1ccccc1)N1CC(=O)N2[C@H](CO)[C@@H](c3ccc(C4=CCCC4)cc3)[C@@H]2C1	none (no result: RAD54 branch, PvdQ acylase, dFosB activator, N-glyco inh)
CCS(=O)(=O)Nc1ccc2c(c1)C(=O)N(C)C[C@@H](OC)[C@@H](C)CN(C(=O)C1CC1)[C@H](C)CO2	none (no result: PvdQ acylase, dFosB activator, N-glyco inh)
O=C(CCCN1CCC(O)(c2cccc(C(F)(F)F)c2)CC1)c1ccc(F)cc1	F508del corr 8.3
CCCCNc1cc(C(=O)O)cc(S(N)(=O)=O)c1Oc1ccccc1	F508del corr 8.6
CC(C)NC(=O)N1[C@H](CO)[C@H](c2ccccc2-c2ccc(F)cc2)[C@@H]1C#N	none (no result: RAD54 branch, PvdQ acylase, dFosB activator, N-glyco inh)
C[C@@H]1CN([C@H](C)CO)S(=O)(=O)c2ccc(C#Cc3ccc(F)cc3)cc2O[C@H]1CN(C)C	none (no result: PvdQ acylase, dFosB activator, N-glyco inh, F508del corr)
CC(C)Nc1nc(Nc2ccc(Cl)cc2F)c2sccc2n1	F508del corr 8.6 (no result: PvdQ acylase, dFosB activator)
C[C@H]1CN([C@@H](C)CO)C(=O)Cc2cc(NC(=O)Nc3ccccc3)ccc2O[C@H]1CN(C)Cc1ccc(C(F)(F)F)cc1	none (no result: PvdQ acylase, dFosB activator, N-glyco inh)
CCC(=O)N[C@@H]1C=C[C@@H](CC(=O)NCc2cc(F)cc(F)c2)O[C@@H]1CO	none (no result: PvdQ acylase, dFosB activator, N-glyco inh)
C[C@@H]1CCCCO[C@@H](CN(C)S(=O)(=O)c2cccs2)[C@H](C)CN([C@@H](C)CO)C(=O)c2cc(NS(=O)(=O)c3cn(C)cn3)ccc2O1	RAD52 inh 84 (no result: PvdQ acylase, dFosB activator, N-glyco inh)
C[C@@H]1CN([C@@H](C)CO)S(=O)(=O)c2ccc(C#Cc3ccc(F)cc3)cc2O[C@H]1CN(C)C	none (no result: PvdQ acylase, dFosB activator, N-glyco inh, F508del corr)
CCC(C(=O)OCC(=O)C1(O)CCC2C3CCC4=CC(=O)CCC4(C)C3C(O)CC21C)C(C)C (stereo unspecified)	F508del corr 8.2
O=C(Nc1ccc(F)cc1)Nc1ccc(N2CCOCC2)c2nonc12	F508del corr 11.4 (no result: RAD54 branch)
Cc1cccc(C)c1OCC(=O)OCC(=O)Nc1ccc(Cl)cn1	F508del corr 23
CCOC(=O)c1c(CSC(=N)N)n(-c2ccc(Br)cc2)c2cc(Br)c(OC(C)=O)cc12	dFosB activator inconclusive (no result: RAD52 inh, F508del corr)
O=C(N/N=C/c1cccs1)c1ccccn1	none (no result: RAD54 branch, RAD52 inh, F508del corr)
COc1cc(-c2cnc3c(NC=O)cc(-c4cccc(C(F)(F)F)c4)cn23)cc(OC)c1OC	F508del corr 8.7 (no result: PvdQ acylase, dFosB activator)
